# Screening results: PubChem BioAssay, The Scripps Research Institute Molecular Screening Center
# The list is not random: actives were taken first. Their share in the collection is about 4.8%.
# DAX1 inh-1: NR0B1 (DAX1) inhibition | P51843 | 340,000 compounds, 0.99% hits | inhibition, % at 6.75 µM | AID 504766 | HEK293 Gal4-DAX1 luciferase reporter, luminescence;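 active = inhibition above the mean over all tested compounds plus 3 SD, cut at about 4.2% in these data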;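 note: 0% = DAX1-transfected cells with DMSO and 100% = empty-vector control cells with DMSO; inhibition shows as a rise in luminescence from relieved DAX1 repression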
# Target sequence (P51843 207-470 limits assumed): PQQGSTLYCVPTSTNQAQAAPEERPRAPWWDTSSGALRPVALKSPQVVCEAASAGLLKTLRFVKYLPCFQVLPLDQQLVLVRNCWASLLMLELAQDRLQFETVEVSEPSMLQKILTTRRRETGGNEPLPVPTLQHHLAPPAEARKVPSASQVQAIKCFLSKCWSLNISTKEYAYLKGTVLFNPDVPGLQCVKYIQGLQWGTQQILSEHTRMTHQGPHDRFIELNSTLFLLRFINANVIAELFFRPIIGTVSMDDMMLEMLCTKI
# hcDAF-12 act: activates DAF-12 receptor from parasite H. contortus | 370,000 compounds, 1.4% hits | HEK293 hcDAF-12 lit1-tk-luc reporter, luminescence; 0% DMSO, 100% Δ7-dafachronic acid | activation, % at 6.8 µM | AID 652067;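 active = activation above the mean of all tested compounds plus 3 SD, cut at about 5.5% in these data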;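 note: 100% = response to 3 µM Δ7-dafachronic acid high control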
# SMARCA2 activ: SMARCA2 function activation, primary screen | MG213 cells, MMTV-luciferase reporter, dexamethasone, overnight | activation, % at 9.1 µM | 370,000 compounds, 1% hits | AID 652017; in the data active = activation above about 7.8%;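 note: 0% = vehicle wells and 100% = reference activator wells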
# hgDAF-12 ag: activates the H. glycines DAF-12 receptor ligand-binding domain; 370,000 compounds, 1.8% hits; HEK293 GAL4-hgDAF12 UAS-luciferase reporter, agonist luminescence; normalized to butyrate control; AID 687014; activation, % at 6.8 µM;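 active = activation above a cutoff set at the mean of all screened compounds plus 3 SD, cut at about 10% in these data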;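 note: 0% = DMSO wells and 100% = sodium butyrate wells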
# DAX1 inh-2: inhibitors of DAX1 repression of SF-1 activated StAR promoter. HEK293T StAR-luciferase reporter, SF-1/DAX-1 repression relief. 370,000 compounds, 1.1% hits. inhibition, % at 6.8 µM;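 active = inhibition above the mean over all tested compounds plus 3 SD, cut at about 3.6% in these data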;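 note: 0% = DAX-1 cells with DMSO and 100% = cells lacking DAX-1 with DMSO; higher inhibition means more luminescence from relief of DAX-1 repression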
# ssDAF12 agonist: S. stercoralis DAF-12 activation, primary screen | HEK293 ssDAF-12/GRIP1 lit1-tk-luc reporter, luminescence; % of 3 µM dafachronic acid response | activation, % at 6.8 µM | 370,000 compounds, 1% hits | AID 652126;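 active = activation above the mean over all tested compounds plus 3 SD, cut at about 0.9% in these data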;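 note: 0% = DMSO-only wells and 100% = 3 µM delta7-dafachronic acid wells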
# DAX1 conf: confirmation of human DAX1 (NR0B1) inhibitors. shares compounds with DAX1 inh-2. HEK293T StAR-promoter luciferase reporter, SF-1/DAX-1 repression. inhibition, % at 6.8 µM. 2,400 compounds, 87% hits. AID 652134;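 active = inhibition above the average of every tested compound plus 3 SD, cut at about 3.8% in these data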;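 note: 0% = DAX-1 cells with DMSO and 100% = no DAX-1 control cells with DMSO; active compounds raise luminescence by relieving repression of the StAR reporter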
# SF1 mutant ctr: nonselective inhibitor or artifact in SF-1 mutant DAX1 counter-screen | shares compounds with DAX1 inh-2 | HEK293 StAR-luciferase, SF-1 AF2 mutant, luminescence | inhibition, % at 6.8 µM | 2,400 compounds, 78% hits | AID 652136;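 active = inhibition above the mean of all tested compounds plus 3 SD, cut at about 3% in these data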;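 note: 0% = DAX-1 transfected cells with DMSO and 100% = cells without DAX-1 with DMSO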
# LXRb hcDAF ctr: activates human LXR-beta, counter-screen for hcDAF-12 agonists | activation, % at 6.8 µM | HEK293 Gal4-LXR tk-luc reporter, luminescence, 24 h; normalized: DMSO 0%, positive control 100% | 3,400 tested, under 10 active | shares compounds with hcDAF-12 act;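 active = mean percent activation of the reporter above a cutoff set as the average over tested compounds plus their standard deviation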
# hcDAF12 conf: confirmation of H. contortus DAF-12 agonists; AID 743032; activation, % at 6.8 µM; 3,400 compounds, 61% hits; HEK293 hcDAF-12 lit1-tk-luc reporter, luminescence; % of Δ7-dafachronic acid response; shares compounds with hcDAF-12 act;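 active = mean activation across triplicate tests above the threshold derived from the earlier primary screen, cut at about 5.5% in these data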;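 note: 0% = DMSO only wells and 100% = 3 µM Δ7-dafachronic acid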
# Numbers without * were called inactive; . = no result given; ! = not confirmed by another sample.
SMILES,DAX1 inh-1,hcDAF-12 act,SMARCA2 activ,hgDAF-12 ag,DAX1 inh-2,ssDAF12 agonist,DAX1 conf,SF1 mutant ctr,LXRb hcDAF ctr,hcDAF12 conf
O=C(Nc1nc2c(s1)CN(Cc1ccccc1)CC2)C1CCC1,0,4,1,6,3,-1,.,.,.,.
CCc1cc(C(=O)NNC(=S)Nc2cccc(C)c2)cs1,2,1,3,6,2,-1,.,.,.,.
Oc1c(N=Nc2ccccc2)sc2ccccc12,3,18*,5,13*,5.5*,3.5*,19*,7.4*,2,18*
O=C(/C=C\Nc1ccccn1)c1ccccc1,-2,12*,5,9,5.3*,1,10.0*,1,1,9.7*
COc1ccc(C(=O)C2CCN(C(=O)c3ccc(C)cc3)CC2)cc1,-2,-3,-4,-4,-2,-2,.,.,.,.
O=C(Nc1ccc(S(=O)(=O)N2CCOCC2)cc1)C1CC1,0,-1,2,3,0,-1,.,.,.,.
Cc1cccc(NC(=O)c2cnc3sccn3c2=O)c1,4,6.9*,2,13*,6.5*,0.9*,12*,4.4*,2,13*
Cc1ccc2c(c1)N(CCCC(=O)NCc1c(F)cccc1F)C(=O)CO2,.,-2,-5,3,-2,-1,.,.,.,.
COc1c(C(=O)Nc2ccc(Br)cn2)ccc2ccccc12,3,1,4,4,0,-1,.,.,.,.
O=C(Nc1ncccc1O)c1ccc(Cl)c(S(=O)(=O)N2CCCCCC2)c1,-1,-1,-2,-1,1,-1,.,.,.,.
CCCCN1CCc2c(c3ccccc3n2Cc2ccccc2)C1,-1,0,-1,2,1,-1,.,.,.,.
CC(C)N1CCCCC(NC(=O)c2ccc(F)c(F)c2)C1=O (configuration not stated),.,-2,0,3,0,-1,.,.,.,.
CC(C)CN1CN2CCc3ccccc3C2CS1(=O)=O (configuration not stated),.,-2,1,0,-1,-1,.,.,.,.
CC(C)c1ccc(-n2nc3ccc(N)cc3n2)cc1,0,9.8*,0,15*,5.1*,2.2*,14*,7.8*,2,18*
COc1cccc(-c2cc3nc(-c4ccco4)cc(N4CCN(C(C)=O)CC4)n3n2)c1,.,-3,.,-2,.,-2,.,.,.,.
O=C(Nc1ccc2c(c1)CCC2)c1ccc(F)cc1,0,6.7*,7,20*,5.7*,1,13*,5.4*,2,6.6*
O=C(CCN1C(=O)C2CCCCC2C1=O)Nc1nc2ccc(F)cc2s1 (configuration not stated),2,6.9*,1,9,4.7*,1,13*,3.5*,2,15*
Cc1ccc(-c2cc3nc(C)cc(C)n3n2)cc1,1,17*,5,21*,4.5*,5.6*,11*,6.2*,2,18*
N/C(=N\OC(=O)c1cccs1)c1cccc(Br)c1,3,2,3,9,2,0,.,.,.,.
COc1ccc(NC(=O)CSc2nnc(-c3n[nH]c4c3CCC4)n2N)cc1OC,.,-1,-1,4,-1,-2,.,.,.,.
